Assay results: the supplement of paper PMC3545927
The list shows a part of the results. How many sequences the whole screen found active is unknown.

Biological target: furin, P09958
Assay: furin cleavage Z-score vs untreated control; higher = more cleavage, active = 3.5 or more, inactive = 1 or less, 8 variable residues between constant flanks
Method in brief: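 In 50 mM HEPES pH 7.5 with CaCl2 and NaCl, purified furin was incubated with bead-anchored 8-mer peptide–cDNA fusions at 1:10 enzyme:substrate in 0.01 ml. Incubation times were 7.5, 15 and 30 min. DNA set free by cleavage was adapter-tagged by PCR and sequenced, with read counts taken as abundance. Log counts relative to furin-free reactions, after lowess adjustment and median absolute deviation scaling, form the cleavage Z-score.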

furin, P09958, sequence (P09958 whole entry): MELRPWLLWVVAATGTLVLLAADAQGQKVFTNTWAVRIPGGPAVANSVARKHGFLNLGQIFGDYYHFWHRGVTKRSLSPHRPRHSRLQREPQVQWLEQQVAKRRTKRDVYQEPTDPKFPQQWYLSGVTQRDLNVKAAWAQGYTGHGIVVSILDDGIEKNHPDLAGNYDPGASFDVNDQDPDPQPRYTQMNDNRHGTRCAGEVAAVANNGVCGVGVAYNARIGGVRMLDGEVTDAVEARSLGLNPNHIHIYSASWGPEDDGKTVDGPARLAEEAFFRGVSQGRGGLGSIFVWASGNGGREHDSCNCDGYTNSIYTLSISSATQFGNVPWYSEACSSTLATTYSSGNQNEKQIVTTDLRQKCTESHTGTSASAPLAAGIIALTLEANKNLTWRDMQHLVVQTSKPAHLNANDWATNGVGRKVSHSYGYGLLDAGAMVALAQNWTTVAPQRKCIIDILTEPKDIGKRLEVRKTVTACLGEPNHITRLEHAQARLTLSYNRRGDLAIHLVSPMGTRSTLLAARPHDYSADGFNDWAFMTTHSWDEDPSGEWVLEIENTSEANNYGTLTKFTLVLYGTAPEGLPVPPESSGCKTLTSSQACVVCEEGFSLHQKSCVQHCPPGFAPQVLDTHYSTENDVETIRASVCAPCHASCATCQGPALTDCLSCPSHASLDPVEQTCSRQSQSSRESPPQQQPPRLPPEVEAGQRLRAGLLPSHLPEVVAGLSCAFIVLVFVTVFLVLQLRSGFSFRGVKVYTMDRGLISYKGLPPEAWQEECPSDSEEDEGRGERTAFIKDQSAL

CAEVVTSQWVAGNASASA [HC2222]
furin cleavage Z-score (7.5 min): -0.277 (inactive) | furin cleavage Z-score (15 min): -0.189 (inactive) | furin cleavage Z-score (30 min): 0.204 (inactive)

CATTPCGGSWAGNASASA [HC62]
furin cleavage Z-score (7.5 min): -1.67 (inactive) | furin cleavage Z-score (15 min): 0.588 (inactive) | furin cleavage Z-score (30 min): -0.211 (inactive)

CADTMEECSQAGNASASA [HC1818]
furin cleavage Z-score (7.5 min): -0.715 (inactive) | furin cleavage Z-score (15 min): -1.26 (inactive) | furin cleavage Z-score (30 min): -0.384 (inactive)

CAVWKRRAEDAGNASASA [FS-2624]
furin cleavage Z-score (7.5 min): 0.714 (inactive) | furin cleavage Z-score (15 min): -0.547 (inactive) | furin cleavage Z-score (30 min): 0.046 (inactive)

CALPGRDGRDAGNASASA [FS-457]
furin cleavage Z-score (7.5 min): -0.75 (inactive) | furin cleavage Z-score (15 min): 1.1 | furin cleavage Z-score (30 min): 0.0293 (inactive)

CAVHVRIRRDAGNASASA [FS-1428]
furin cleavage Z-score (7.5 min): 15.3 (active) | furin cleavage Z-score (15 min): 15.9 (active) | furin cleavage Z-score (30 min): 11.3 (active)

CAVKGRGRRDAGNASASA [FS-889]
furin cleavage Z-score (7.5 min): 10.2 (active) | furin cleavage Z-score (15 min): 9.87 (active) | furin cleavage Z-score (30 min): 8.49 (active)

CALNERIRRDAGNASASA [FS-940]
furin cleavage Z-score (7.5 min): 13.3 (active) | furin cleavage Z-score (15 min): 15.6 (active) | furin cleavage Z-score (30 min): 11.4 (active)

CAGNNTLHCPAGNASASA [HC448]
furin cleavage Z-score (7.5 min): 0.837 (inactive) | furin cleavage Z-score (15 min): 0.103 (inactive) | furin cleavage Z-score (30 min): 0.597 (inactive)

CAYSTYGKFLAGNASASA [HC807]
furin cleavage Z-score (7.5 min): 0.775 (inactive) | furin cleavage Z-score (15 min): -0.645 (inactive) | furin cleavage Z-score (30 min): -0.0395 (inactive)

CAHVGPGEGAAGNASASA [HC1113]
furin cleavage Z-score (7.5 min): -0.488 (inactive) | furin cleavage Z-score (15 min): 0.461 (inactive) | furin cleavage Z-score (30 min): -1.05 (inactive)

CARLRDSGRAAGNASASA [FS-85]
furin cleavage Z-score (7.5 min): 0.0348 (inactive) | furin cleavage Z-score (15 min): -1.47 (inactive) | furin cleavage Z-score (30 min): -0.955 (inactive)

CARLCRSVSGAGNASASA [FS-1859]
furin cleavage Z-score (7.5 min): 0.288 (inactive) | furin cleavage Z-score (15 min): 0.971 (inactive) | furin cleavage Z-score (30 min): 1.11

CARLCRRSRAAGNASASA [FS-1561]
furin cleavage Z-score (7.5 min): 6.16 (active) | furin cleavage Z-score (15 min): 7.37 (active) | furin cleavage Z-score (30 min): 6.05 (active)

CAKERRYARKAGNASASA [FS-257]
furin cleavage Z-score (7.5 min): 4.36 (active) | furin cleavage Z-score (15 min): 5.28 (active) | furin cleavage Z-score (30 min): 4.54 (active)

CAKESRGARGAGNASASA [FS-447]
furin cleavage Z-score (7.5 min): -0.759 (inactive) | furin cleavage Z-score (15 min): -0.656 (inactive) | furin cleavage Z-score (30 min): -0.69 (inactive)

CAKLKLTPIAAGNASASA [HC1637]
furin cleavage Z-score (7.5 min): -0.816 (inactive) | furin cleavage Z-score (15 min): -1.09 (inactive) | furin cleavage Z-score (30 min): -2.93 (inactive)

CAKERREKRAAGNASASA [FS-601]
furin cleavage Z-score (7.5 min): 5.22 (active) | furin cleavage Z-score (15 min): 4.77 (active) | furin cleavage Z-score (30 min): 4.29 (active)

CAQKRREKKAAGNASASA [FS-79]
furin cleavage Z-score (7.5 min): -0.611 (inactive) | furin cleavage Z-score (15 min): 2.25 | furin cleavage Z-score (30 min): 1.6

CARLEREKRAAGNASASA [FS-859]
furin cleavage Z-score (7.5 min): 7.92 (active) | furin cleavage Z-score (15 min): 10 (active) | furin cleavage Z-score (30 min): 6.63 (active)

CAHAPTGSGKAGNASASA [HC775]
furin cleavage Z-score (7.5 min): 0.395 (inactive) | furin cleavage Z-score (15 min): -1.05 (inactive) | furin cleavage Z-score (30 min): -0.0524 (inactive)

CAMEGCSQHLAGNASASA [HC1716]
furin cleavage Z-score (7.5 min): 1.23 | furin cleavage Z-score (15 min): 0.47 (inactive) | furin cleavage Z-score (30 min): 0.552 (inactive)

CAAEMEECSQAGNASASA [HC1783]
furin cleavage Z-score (7.5 min): -0.835 (inactive) | furin cleavage Z-score (15 min): 2.03 | furin cleavage Z-score (30 min): -0.939 (inactive)

CASTPCSSHLAGNASASA [HC2537]
furin cleavage Z-score (7.5 min): -0.548 (inactive) | furin cleavage Z-score (15 min): -0.18 (inactive) | furin cleavage Z-score (30 min): 0.0993 (inactive)

CAEVVTSTFVAGNASASA [HC2227]
furin cleavage Z-score (7.5 min): 0.885 (inactive) | furin cleavage Z-score (15 min): 0.0423 (inactive) | furin cleavage Z-score (30 min): 0.809 (inactive)

CASRPSWGPTAGNASASA [HC212]
furin cleavage Z-score (7.5 min): -1.22 (inactive) | furin cleavage Z-score (15 min): 0.133 (inactive) | furin cleavage Z-score (30 min): -0.131 (inactive)

CAPSRRRKREAGNASASA [FS-1385]
furin cleavage Z-score (7.5 min): 13.2 (active) | furin cleavage Z-score (15 min): 15 (active) | furin cleavage Z-score (30 min): 9.92 (active)

CAPSPEFFTEAGNASASA [HC1219]
furin cleavage Z-score (7.5 min): -1.44 (inactive) | furin cleavage Z-score (15 min): -0.301 (inactive) | furin cleavage Z-score (30 min): -0.0659 (inactive)

CAYRFVAPGEAGNASASA [HC910]
furin cleavage Z-score (7.5 min): -0.691 (inactive) | furin cleavage Z-score (15 min): -0.942 (inactive) | furin cleavage Z-score (30 min): -0.913 (inactive)

CAIPKARRPEAGNASASA [HC193]
furin cleavage Z-score (7.5 min): -0.401 (inactive) | furin cleavage Z-score (15 min): -0.306 (inactive) | furin cleavage Z-score (30 min): -0.34 (inactive)

CAEVAERKREAGNASASA [FS-1195]
furin cleavage Z-score (7.5 min): -1.19 (inactive) | furin cleavage Z-score (15 min): 1.03 | furin cleavage Z-score (30 min): 0.657 (inactive)

CAPTRRRWREAGNASASA [FS-1386]
furin cleavage Z-score (7.5 min): 5.77 (active) | furin cleavage Z-score (15 min): 5.98 (active) | furin cleavage Z-score (30 min): 7.12 (active)

CAYRTRRKREAGNASASA [FS-637]
furin cleavage Z-score (7.5 min): 9.23 (active) | furin cleavage Z-score (15 min): 8.28 (active) | furin cleavage Z-score (30 min): 6.71 (active)

CAEAEVPCHRAGNASASA [HC2443]
furin cleavage Z-score (7.5 min): 1.31 | furin cleavage Z-score (15 min): 1.69 | furin cleavage Z-score (30 min): -0.0334 (inactive)

CAPLEVVTSTAGNASASA [HC2279]
furin cleavage Z-score (7.5 min): 0.247 (inactive) | furin cleavage Z-score (15 min): 0.62 (inactive) | furin cleavage Z-score (30 min): 0.87 (inactive)

CAKPAIIPDRAGNASASA [HC1006]
furin cleavage Z-score (7.5 min): -0.622 (inactive) | furin cleavage Z-score (15 min): 0.0184 (inactive) | furin cleavage Z-score (30 min): -0.00549 (inactive)

CAGAVQNEITAGNASASA [HC975]
furin cleavage Z-score (7.5 min): -1.74 (inactive) | furin cleavage Z-score (15 min): -0.537 (inactive) | furin cleavage Z-score (30 min): -1.39 (inactive)

CAGCPPDSDAAGNASASA [HC1348]
furin cleavage Z-score (7.5 min): 0.143 (inactive) | furin cleavage Z-score (15 min): -0.261 (inactive) | furin cleavage Z-score (30 min): -1.34 (inactive)

CARQRRSHVLAGNASASA [FS-2766]
furin cleavage Z-score (7.5 min): 2.3 | furin cleavage Z-score (15 min): 4.17 (active) | furin cleavage Z-score (30 min): 4.75 (active)

CARQRRVAGLAGNASASA [FS-2767]
furin cleavage Z-score (7.5 min): -1.21 (inactive) | furin cleavage Z-score (15 min): -0.684 (inactive) | furin cleavage Z-score (30 min): 1.04

CARQRRSSGHAGNASASA [FS-3164]
furin cleavage Z-score (7.5 min): 6.61 (active) | furin cleavage Z-score (15 min): 6.83 (active) | furin cleavage Z-score (30 min): 6.04 (active)

CARQRRHPELAGNASASA [FS-2763]
furin cleavage Z-score (7.5 min): 2.08 | furin cleavage Z-score (15 min): 1.42 | furin cleavage Z-score (30 min): 4.23 (active)

CARQRRPWEPAGNASASA [FS-2366]
furin cleavage Z-score (7.5 min): -0.356 (inactive) | furin cleavage Z-score (15 min): -0.595 (inactive) | furin cleavage Z-score (30 min): -1.76 (inactive)
